Assay results from PubChem BioAssay AID1039 (National Center for Advancing Translational Sciences (NCATS), 2008).
The source made the active and inactive calls. A call without a number means that no potency is given here. The call rests on the fitted dose curve.

Test: Normal 2 Cell Viability Secondary Assay for qHTS Assay for Epigenetic Modulators
Settings: Normal 2 bronchial epithelial viability, MTS, 4 days
Text: NIH Molecular Libraries Screening Centers Network [MLSCN] NIH Chemical Genomics Center [NCGC] MLSCN Grant: 1 X01 MH079860-01 Assay Provider: Elisabeth D. Martinez, University of Texas SW Medical Center NCGC Assay Overview: This secondary assay characterizes selected actives identified in the qHTS of the Locus Derepression (LDR) assay (PubChem AID 597). The LDR assay detects the derepression of a GFP reporter that is stably integrated in a region of the genome of murine c127i mammary cells that is presumably silenced. Compounds that cause derepression of the locus to express GFP are identified by enumerating GFP positive cells using a laser-scanning microplate cytometer. Selected LDR actives were assayed for killing of Normal 2, a patient-derived normal bronchial epithelial line matched to NSCLC 2, a nonsmall cell lung carcinoma line from the same patient. The Normal 2 line assays the cytoxicity of test compounds on normal lung cells. Normal 2 cell viability was measured using Cell Titer 96 AQueous One (Promega), an assay which detects the ability of metabolically active cells to reduce a tetrazolium salt substrate (MTS), into a soluble formazan product that can be measured by colorimetry.
NCGC Assay Protocol Summary Normal 2 cells were plated in 96-well flat bottom tissue culture dishes (Corning) and grown overnight at 37 C and 5% CO2, then treated with compounds, incubated 4 days, and assayed for viability using the Cell Titer 96 AQueous One kit (Promega) according to the manufacturer's protocol. Absorbance at 490 nm and 650 nm (reference) was measured by a Spectra Max (Molecular Devices). Data were normalized to the untreated control (100% viability). Each cell line was tested in one or two independent assays, each containing 4 or 8 replicates. For further details, see R.L. Johnson, W. Huang, A. Jadhav, C.P. Austin, J. Inglese, E.D. Martinez, A Quantitative High-Throughput Screen Identifies Potential Epigenetic Modulators of Gene Expression, Analytical Biochemistry (2007), doi: 10.1016/j.ab.2007.12.028

With O=C(CSc1cccc2cccnc12)NCc1ccccc1 as the compound, how does the outcome read?
Its outcome is “inactive”.

For CC(C)C(=O)NC(c1ccco1)c1ccc2cccnc2c1O (stereo not drawn), which Potency is on record?
The Potency was 10 µM (active).

For CC(/C=C/C(=O)NO)=C\[C@@H](C)C(=O)c1ccc(N(C)C)cc1, which outcome is on record?
The outcome was “inactive”.

Which Potency does the source give for CC(C)C(=O)NC(c1ccc(N(C)C)cc1)c1ccc2cccnc2c1O (stereo not drawn) here?
Its Potency is 5 µM (active).

With O=Nc1ccc(O)c2ncccc12 as the compound, how does the Potency read?
The Potency was 9 µM (active).

Which outcome does the source give for O=C(CSc1cccc2cccnc12)N1CCCC1 here?
Its outcome is “inactive”.

Which outcome does the source give for CN1C(=S)SC(c2ccccc2)N(C)C1c1ccccc1 (stereo not drawn) here?
Its outcome is “inactive”.

Which Potency does the source give for CC(C)C(=O)NC(c1ccco1)c1cc([N+](=O)[O-])c2cccnc2c1O (stereo not drawn) here?
Its Potency is 2 µM (active).
